The whole screen tested about 370,000 compounds, of which about 2,600 (0.7%) were called active.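 How the source made its calls: active means inhibition above a cutoff: mean of compounds within the control limits plus 3 SD of those (cut at about 17% in these data); inactive means the rest.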 For the sample, actives were picked, then their nearest neighbours and some compounds at random.
target: Sialate O-acetylesterase (Homo sapiens) (UniProt Q9HAT2); assay: blockers of sialate O-acetylesterase activity-probe labeling – biochemical, fluorescence polarization, FP-Rh probe, 1536-well HTS, primary screen (AID 1053197); settings: SIAE FP-Rh probe binding, at 9.66 µM, hits give high values;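 further: 0% = plate median of compound wells and 100% = probe without SIAE protein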
Sequence (Q9HAT2 whole entry, looked up): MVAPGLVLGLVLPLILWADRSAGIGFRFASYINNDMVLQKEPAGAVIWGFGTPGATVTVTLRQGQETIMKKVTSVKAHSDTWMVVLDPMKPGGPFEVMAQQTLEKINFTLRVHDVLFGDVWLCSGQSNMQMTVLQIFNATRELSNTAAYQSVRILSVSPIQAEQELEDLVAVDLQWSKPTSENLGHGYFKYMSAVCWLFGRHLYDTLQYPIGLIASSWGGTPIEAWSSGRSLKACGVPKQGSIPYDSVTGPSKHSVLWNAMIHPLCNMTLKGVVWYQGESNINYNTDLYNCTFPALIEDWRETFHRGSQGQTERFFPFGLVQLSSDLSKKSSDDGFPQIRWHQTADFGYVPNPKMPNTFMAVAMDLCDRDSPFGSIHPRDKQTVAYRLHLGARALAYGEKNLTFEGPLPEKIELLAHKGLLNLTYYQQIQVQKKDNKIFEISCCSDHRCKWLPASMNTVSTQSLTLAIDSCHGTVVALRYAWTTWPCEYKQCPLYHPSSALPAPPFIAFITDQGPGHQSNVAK

| SMILES | inhibition |
| --- | --- |
| Cc1ccc(-c2csc(NCCc3nc4cc(Cl)c(Cl)cc4n3CCOCCO)n2)cc1 | 1.85% (inactive) |
| COc1ccc(C(=O)OCCN(C)C2CN(Cc3cn(Cc4cccc(C)c4)nn3)S(=O)(=O)C2)cc1OC (stereo not given) | -4.69% (inactive) |
| CN(C)CC(=O)N[C@@H]1C[C@@H]2O[C@H](CO)CC[C@@H]2O[C@@H]1CCc1ccc(C#Cc2ccccc2)cc1 | 5.34% (inactive) |
| Cc1ccc(Cn2cc(CN3[C@@H](C)COc4cc(Br)ccc4S3(=O)=O)nn2)cc1 | -0.41% (inactive) |
| CCc1ccc(NC(=O)C(C)OC(=O)/C=C/c2cccc([N+](=O)[O-])c2)cc1 (stereo not given) | -4.1% (inactive) |
| O=C(NCc1cccs1)C1CCN(S(=O)(=O)c2ccccc2[N+](=O)[O-])CC1 | -0.55% (inactive) |
| CC(CCN1CCC(C(O)(c2ccccc2)c2ccccc2)CC1)Oc1ccc(C(F)(F)F)cc1 (stereo not given) | 8.83% (inactive) |
| CNC(=S)NNC(=O)c1oc2nc(-c3ccccc3)cc(-c3ccco3)c2c1N | 17.2% (active) |
| Oc1ccc(/C=N/N(Cc2ccccc2)c2ccccc2)cc1 | 19.4% (active) |
| Oc1ccc(CNc2ccccc2O)cc1 | 21.1% (active) |
| COc1cc(C(=S)NC2CCCCC2)ccc1O | 2.61% (inactive) |
| Cc1nc(CNc2ncnc3ccc(-c4ccc5c(c4)OCO5)cc23)cs1 | -10.9% (inactive) |
| COc1ccc(-c2cc(-c3nnc(SCC(=O)Nc4cccc5ccccc45)n3N)[nH]n2)cc1 | 1.67% (inactive) |
| CCOC(=O)c1ccccc1N1C(=O)C2Sc3[nH]c(=O)sc3C(/C=C/c3ccccc3)C2C1=O (stereo not given) | 15.9% (inactive) |
| O=C(NNc1c2ccccc2nc2ccccc12)c1cc2ccccc2cc1O | 49.5% (active) |
| Cc1cccc(C)c1NC(=O)CN(C)C(=O)CCC(=O)c1ccccc1 | 19.1% (active) |
| CCOC(=O)C1=C(C)NC2=C(C(=O)CC(C)(C)C2)C1c1ccc2c(c1)OCO2 (stereo not given) | -1.17% (inactive) |
| Cc1ccnc(NS(=O)(=O)c2ccc(NC(=O)c3oc4ccccc4c3C)cc2)n1 | -5.42% (inactive) |
| Fc1ccc2nc(COCc3nc4ccc(F)cc4[nH]3)[nH]c2c1 | -7.18% (inactive) |
| O=C(Nc1ccccc1N1CCCC1)c1ccc(F)c(S(=O)(=O)N2CCOCC2)c1 | 20.5% (active) |
| Cc1ccccc1NC(=O)COC(=O)c1ccc(Sc2ncn[nH]2)c([N+](=O)[O-])c1 | 0.99% (inactive) |
| C=CCN1C(=O)[C@@H](CC(=O)N2CCN(C(=O)c3ccco3)CC2)[C@]2(C(=O)OC)CCCCC=C12 | 2.59% (inactive) |
| CCn1c(SCC(C)=O)nc2sc3c(c2c1=O)CCCC3 | 0.4% (inactive) |

| SMILES | inhibition |
| --- | --- |
| Cc1nc(NC(=O)C(C)(C)C)sc1[N+](=O)[O-] | -3.66% (inactive) |
| CC(C)c1cc(N=O)cc(C(C)C)c1O | 25.2% (active) |
| NC(=O)Cn1cc(/C=N\NS(=O)(=O)c2ccccc2)c2ccccc21 | 10.5% (inactive) |
| O=C1CCCC(O)=C1N=Nc1ccc(S(=O)(=O)N2CCOCC2)cc1 | 32.3% (active) |
| COc1ccc(C(=O)NNc2cc(C)nc(NNC(=O)c3ccc(OC)cc3)n2)cc1 | -3.36% (inactive) |
| CCOC(=O)C1=C(C)NC(SC)=NC1c1ccccc1 (stereo not given) | 5.58% (inactive) |
| Cc1c[nH]c2cccc(-c3ccc(Cl)cc3)c12 | 4.94% (inactive) |
| CC1CC(C)CN(C(=O)CSc2nnc(CSc3ncccn3)n2C)C1 (stereo not given) | -4.27% (inactive) |
| O=C(CSc1nc2ccccc2nc1N1CCCCC1)N1CCN(S(=O)(=O)c2cccc([N+](=O)[O-])c2)CC1 | 1.34% (inactive) |
| Cc1ccc2c(c1)C1CN(C)CCC1N2C(=S)Nc1ccc(OC(F)F)cc1 (stereo not given) | 19% (active) |
| Cc1ccnc(NS(=O)(=O)c2ccc(NC(=O)c3ccc(S(=O)(=O)N(C)C)cc3)cc2)n1 | -1.59% (inactive) |
| Cn1cccc1/C=N/NC(=O)CNc1cccc2ccccc12 | 18.6% (active) |
| CN(C)S(=O)(=O)c1cccc(C(=O)N/N=C\c2ccco2)c1 | 1.17% (inactive) |
| COC(=O)[C@]12C[C@H](CC(=O)NCCc3ccccc3OC)C(=O)N(Cc3ccco3)C1=C[C@H](C(C)C)O[C@@H]2C1CC1 | 0.34% (inactive) |
| COc1ccc(CSc2nnc(-c3cccc(C)c3)n2C)cc1 | 4.99% (inactive) |
| Cc1ccccc1CN1CCCCC(NC(=O)Nc2ccccc2F)C1=O (stereo not given) | 1.41% (inactive) |
| Cc1ccccc1OCC(=O)NCC(=O)OCC(=O)c1ccc2ccccc2c1 | -1.57% (inactive) |
| C[C@H]1CCC/C=C/C(=O)c2c(O)cc(O)cc2CC(=O)O1 | 5.43% (inactive) |
| COc1ccc(-n2c(SCC(=O)Nc3ccc(C)c(Cl)c3)nc3ccccc3c2=O)cc1 | -5.2% (inactive) |
| COC(=O)C1=C(C(=O)OC)C2(OC1c1ccc(Br)cc1)C(=O)c1ccccc1C2=O (stereo not given) | 14.3% (inactive) |
| CCOc1ccc(-c2nnc3ccc(SC)nn23)cc1 | -1.24% (inactive) |
| Cc1cccc(N2C(=O)SC(N(CC(=O)O)c3cccc(C)c3)C2=O)c1 (stereo not given) | 1.65% (inactive) |
| CCCC(=O)NC(=S)Nc1ccc(CN2CCOCC2)cc1 | -1.23% (inactive) |

| SMILES | inhibition |
| --- | --- |
| C=CCN1[C@@H](Cc2ccccc2)COc2cccc(N3CCSCC3)c2S1(=O)=O | -1.03% (inactive) |
| COC(=O)C1CN(CCc2ccccc2)CCS(=O)(=O)N1Cc1cccc(Cl)c1 (stereo not given) | -0.76% (inactive) |
| O=C(N/N=C/c1ccc(O)c2ccccc12)c1cccnc1 | 18.7% (active) |
| CCCCC(CC)CNC(=O)C(=O)C1C(=O)Nc2ccccc21 (stereo not given) | 4.38% (inactive) |
| COc1ccc(CCNC(=O)C2CCCN(S(=O)(=O)c3ccc(OC)cc3)C2)cc1 (stereo not given) | -4.52% (inactive) |
| O=C(N1CCOCC1)N1CC[C@H]2[C@H](CCCN2Cc2ccc(F)cc2)C1 | 0.67% (inactive) |
| C#CCN([C@H](C(=O)OC)C(C)CC)S(=O)(=O)c1ccccc1Br (stereo not given in full) | -0.84% (inactive) |
| CC(NCc1ccco1)C(=O)N1CCCCC1 (stereo not given) | 5.06% (inactive) |
| Cc1ccnc(NS(=O)(=O)c2ccc(NC(=O)c3ccc(S(=O)(=O)N4CCOCC4)cc3)cc2)n1 | 21% (active) |
| CNC(=S)N/N=C/c1cn(Cc2ccc(C)cc2)c2ccccc12 | 18.3% (active) |
| CN1[C@H](Cc2ccccc2)COc2cccc(N3CCSCC3)c2S1(=O)=O | -5.79% (inactive) |
| CCOc1cccc(-c2nnc(SCC(=O)NC3CC3)n2C)c1 | -3.03% (inactive) |
| Cc1ccc(OCC(=O)Nc2ccc(-c3nnc(-c4ccco4)o3)cc2)cc1 | 32.9% (active) |
| O=C(CSc1nc2ccccc2n1Cc1ccccc1Cl)N/N=C\c1c[nH]c2ccccc12 | -8.22% (inactive) |
| CCC(=O)c1c(CC)c2n3c1=CC[C@H]3CC(Br)C=2 (stereo not given in full) | -1.56% (inactive) |
| CCOc1ccc(NC(=O)C/C(C)=N/NC(=O)Cc2cccs2)cc1 | 21.6% (active) |
| COC(=O)C1CN(CC(C)C)CCS(=O)(=O)N1Cc1ccc(C)cc1 (stereo not given) | 5.08% (inactive) |
| Cc1nc(N2CCOCC2)sc1C(=O)NN | 4.29% (inactive) |
| COc1cccc2c1C(=O)c1c(O)c3c(c(O)c1C2=O)CC(O)(C(C)=NNC(=O)c1ccc(Cl)c(Cl)c1)CC3OC1CC(N)C(O)C(C)O1 (stereo not given) | 62.7% (active) |
| C=CCn1c(SCC(N)=O)nnc1-c1ccccc1OC | -7.56% (inactive) |
| Cc1[nH]c2ccccc2c1C(=O)CN1CC(C)CC(C)C1 (stereo not given) | -1.61% (inactive) |
| Cc1ccc(-n2c(SCC(=O)Nc3ccc(S(=O)(=O)Nc4nccs4)cc3)nnc2-c2ccncc2)cc1 | -12.6% (inactive) |
| Cc1ccc(Nc2nc(-c3ccc(O)cc3O)cs2)nc1 | 20.7% (active) |

| SMILES | inhibition |
| --- | --- |
| COc1cccc(CNC(=O)CNS(=O)(=O)c2ccc3nc(C)sc3c2)c1OC | 2.11% (inactive) |
| CCOC(=O)c1cc2cc(-c3c(C(=O)OCC)oc4cc(O)cc(O)c4c3=O)ccc2o1 | 17.1% (inactive) |
| CCCCCCCCNS(=O)(=O)/C=C/c1cc(C)ccc1CNC(=O)OC(C)(C)C | -1.33% (inactive) |
| Cc1ccc(-c2nc(C3CCCN(S(=O)(=O)c4ccc(Br)s4)C3)no2)cc1 (stereo not given) | 3.3% (inactive) |
| CCOC(=O)c1c(C)nn(-c2ncccc2NC(=O)CCC(=O)O)c1C | 19.8% (active) |
| Cc1ccc(O)c(NC(=O)c2cc(-c3ccco3)on2)c1 | 3.18% (inactive) |
| Cc1ccc(Cn2cc(COC(=O)N(C)Cc3ccccc3)nn2)cc1 | 2.24% (inactive) |
| S=C(Nc1ccc(Br)cc1Cl)NC1CCN(Cc2ccccc2)CC1 | 5.25% (inactive) |
| CNS(=O)(=O)c1ccc(NC(=O)Nc2ccc3c(c2)OCO3)cc1 | -0.18% (inactive) |
| COc1ccccc1-n1c(SCC(=O)O)nc2sc3c(c2c1=O)CCC3 | -0.36% (inactive) |
| O=C(NCc1ccco1)/C(=C/c1cccc([N+](=O)[O-])c1)NC(=O)c1ccco1 | -7.3% (inactive) |
| Cc1c(NS(=O)(=O)c2cccc(C(=O)Nc3ccc(SC(F)F)cc3)c2)c(=O)n(-c2ccccc2)n1C | -14% (inactive) |
| CCCCn1c(N)c(N(CCC(C)C)C(=O)c2ccc([N+](=O)[O-])o2)c(=O)[nH]c1=O | 1.61% (inactive) |
| O=C(OCc1nc2ccccc2[nH]1)C1CCCCC1 | 0.98% (inactive) |
| C=CCN1C(=O)[C@H](CC(=O)NCCCN2CCCC2=O)[C@@]2(C(=O)OCC)CCCC=C12 | 4.17% (inactive) |
| CC(c1ccc(N)cc1)c1cn(C)c2ccccc12 (stereo not given) | 10.7% (inactive) |
| CCC(=O)OCCCN1C(=O)CCC12CCC(c1ccccc1)CC2 (stereo not given) | 10.2% (inactive) |
| Cc1cc(C(=O)NNC(=O)c2cccc(S(=O)(=O)N3CCOCC3)c2)c2ccccc2n1 | 0.67% (inactive) |
| CCn1c(SC)nc(O)c(C(c2ccc(OC)c(O)c2)c2c(O)nc(SC)n(CC)c2=O)c1=O | 26.7% (active) |
| CC(=O)N1CCCN(C2=Nc3ccccc3Sc3ccccc32)CC1 | 13.5% (inactive) |
| CC(CCN1CCC(C(O)(c2ccccc2)c2ccccc2)CC1)Oc1ccc(Cl)cc1 (stereo not given) | -3.91% (inactive) |

Source: PubChem BioAssay AID1053197 (The Scripps Research Institute Molecular Screening Center, 2014)
